Experimental findings from PubChem BioAssay (NCI) are described below.

Common to all, as to experiment: NCI-60 one-dose screen, 48 h (100 = growth as untreated, 0 = no growth, -100 = all killed)
For one experiment, the system named is SR leukemia. The settings on record: 10 µM unless noted.
In the next experiment the test system is RPMI-8226 leukemia. The settings on record: 10 µM unless noted.
The test system of the next experiment is OVCAR-8 ovarian. The conditions noted are these: 10 µM unless noted.
The next experiment concerns OVCAR-5 ovarian. The settings on record: 10 µM unless noted.
The next experiment concerns OVCAR-4 ovarian. The settings on record: 10 µM unless noted.
The subject of the next experiment is SK-OV-3 ovarian. The settings on record: 10 µM unless noted.
The subject of another experiment is IGROV1 ovarian. The conditions noted are these: 10 µM unless noted.
The subject of the next experiment is OVCAR-3 ovarian. The settings on record: 10 µM unless noted.
Another experiment deals with NCI/ADR-RES ovarian. The settings on record: 10 µM unless noted.
The next experiment has as its system T-47D breast. The settings on record: 10 µM unless noted.
The next experiment deals with BT-549 breast. The conditions noted are these: 10 µM unless noted.
The next experiment concerns MDA-MB-435 melanoma. The settings on record: 10 µM unless noted.
The next experiment deals with SW-620 colon. The conditions noted are these: 10 µM unless noted.
Another experiment concerns HCT-116 colon. The conditions noted are these: 10 µM unless noted.
The test system of another experiment is HCC-2998 colon. The settings on record: 10 µM.
In another experiment the test system is KM12 colon. The conditions noted are these: 10 µM unless noted.
Another experiment has as its system MCF7 breast. The settings on record: 10 µM unless noted.

The panel holds about 83,000 compounds, 20% with a hit somewhere; the sample as a whole holds those more often.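 Cells were grown in 96-well plates and exposed to the test compound at a single concentration for 48 hours; results are reported as percent growth, with values below 10 considered active.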 Unmarked numbers belong to inactive results. Calls of active or inactive are those of the source.

For the molecule `C=CC(=O)N1CCC(Oc2cc3c(Nc4ccc(Cl)c(Cl)c4F)ncnc3cc2OC)CC1`, the growth is -20.2% (active) in the experiment on SR leukemia; 35% in the experiment on RPMI-8226 leukemia; 18.4% in the experiment on OVCAR-8 ovarian; 25.3% in the experiment with OVCAR-5 ovarian; 39% in the experiment on OVCAR-4 ovarian; -37.4% (active) in the experiment on SK-OV-3 ovarian. In addition, the growth in the experiment on IGROV1 ovarian is -44.8% (active); in the experiment on OVCAR-3 ovarian it was 19.4%; in the experiment with NCI/ADR-RES ovarian, -16.8% (active); in the experiment on T-47D breast, -4.87% (active); with BT-549 breast it was 8.14% (active); in the experiment on MDA-MB-435 melanoma, -34.7% (active). Besides, the growth with SW-620 colon was 32.8%; with HCT-116 colon, 21.8%; in the experiment on HCC-2998 colon it was 67.1%; in the experiment with KM12 colon it was 30.6%.
With `Cn1cc(-c2[nH]c3cc(NC(=O)[C@H](N)C4CCCCC4)cc4c3c2C=NNC4=O)cn1`, the growth in the experiment on SR leukemia was -15.7% (active); with RPMI-8226 leukemia, -18.1% (active); with OVCAR-8 ovarian it was -29.5% (active); in the experiment with OVCAR-5 ovarian, 13%; in the experiment with OVCAR-4 ovarian, 20.9%; in the experiment with SK-OV-3 ovarian, 6.78% (active). Further, the growth in the experiment with IGROV1 ovarian was -27.4% (active); with OVCAR-3 ovarian, -13% (active); in the experiment with NCI/ADR-RES ovarian, 49.7%; with T-47D breast, -9.81% (active); in the experiment on BT-549 breast it was -73.7% (active); in the experiment on MDA-MB-435 melanoma it was -33.9% (active). The growth is -12.1% (active) in the experiment with MCF7 breast, -76% (active) in the experiment with HCT-116 colon and 2.52% (active) with KM12 colon.
With `C[C@@H](NC(=O)c1ncnc(N)c1Cl)c1ncc(C(=O)Nc2cc(C(F)(F)F)c(Cl)cn2)s1`, the growth in the experiment with SR leukemia is 57.5%; in the experiment on RPMI-8226 leukemia, 71.9%; with OVCAR-8 ovarian it was 64.5%; in the experiment on OVCAR-5 ovarian, 31.3%; in the experiment on OVCAR-4 ovarian, 98.5%; in the experiment on SK-OV-3 ovarian, 93.6%. For the same molecule, the growth with IGROV1 ovarian is 63.5%; in the experiment with OVCAR-3 ovarian it was 95%; with NCI/ADR-RES ovarian it was 79.8%; in the experiment on T-47D breast, 92.2%; in the experiment with BT-549 breast, 110%; with MDA-MB-435 melanoma, 39.3%. Also, the growth is 56.9% with SW-620 colon, 25.3% with HCT-116 colon, 69.4% in the experiment with HCC-2998 colon and 75.1% in the experiment on KM12 colon.
As to `Cc1cc(Nc2ncc(Cl)c(Nc3ccccc3S(=O)(=O)C(C)C)n2)c(OC(C)C)cc1C1CCNCC1`, the growth is -44.7% (active) in the experiment on SR leukemia; -56.7% (active) in the experiment with RPMI-8226 leukemia; -67.2% (active) in the experiment with OVCAR-8 ovarian; -96.6% (active) in the experiment with OVCAR-5 ovarian; -89.2% (active) in the experiment on OVCAR-4 ovarian; -32.2% (active) in the experiment with SK-OV-3 ovarian. The growth with IGROV1 ovarian is -72.2% (active); in the experiment with OVCAR-3 ovarian, -96.4% (active); in the experiment on NCI/ADR-RES ovarian, -60.6% (active); with T-47D breast, -77.7% (active); with MDA-MB-435 melanoma it was -100% (active); in the experiment with SW-620 colon it was -92.7% (active). Also, the growth in the experiment on MCF7 breast was -73.7% (active); with HCT-116 colon it was -97.5% (active); in the experiment on HCC-2998 colon, -93% (active); in the experiment on KM12 colon, -95.8% (active).
Consider `C/C(=C(/c1ccc(Cl)cc1)c1ccc(OCCN2CCCCC2)cc1)c1ccccc1`, for which the growth in the experiment with SR leukemia is 11.2%; with RPMI-8226 leukemia, 69.6%; in the experiment on OVCAR-8 ovarian, 78.8%; with OVCAR-5 ovarian, 81.6%; in the experiment with OVCAR-4 ovarian, 77.1%; with SK-OV-3 ovarian, 86%. For the same molecule, the growth in the experiment on IGROV1 ovarian was 68.5%; in the experiment on OVCAR-3 ovarian, 98.6%; with NCI/ADR-RES ovarian it was 89.8%; with T-47D breast, 46.7%; in the experiment on MDA-MB-435 melanoma, 90.9%; in the experiment with SW-620 colon, 60.1%. Moreover, the growth was 43.6% with MCF7 breast, 54.2% with HCT-116 colon, 98% in the experiment with HCC-2998 colon and 29.9% with KM12 colon.
`Cc1[nH]c(/C=C2\C(=O)Nc3ccc(F)cc32)c(C)c1C(=O)NC[C@H](O)CN1CCOCC1`: the growth in the experiment with SR leukemia is -2.38% (active); with RPMI-8226 leukemia, 49.4%; in the experiment on OVCAR-8 ovarian it was 42.6%; in the experiment with OVCAR-5 ovarian, 15.1%; in the experiment on OVCAR-4 ovarian it was 50.6%; in the experiment on SK-OV-3 ovarian it was 3.3% (active). The growth in the experiment with IGROV1 ovarian is 19.6%; with OVCAR-3 ovarian, 70.3%; in the experiment on NCI/ADR-RES ovarian it was 64.7%; in the experiment on T-47D breast, 59.5%; in the experiment with MDA-MB-435 melanoma it was 18.6%; in the experiment with SW-620 colon, 11.8%. Further, the values for the growth in the experiment on MCF7 breast, in the experiment on HCT-116 colon and in the experiment on HCC-2998 colon were 38.4%, 10.7% and 41%, respectively.
`CCNC(=O)C#Cc1ccc2c(C(=Nc3ccc(CN(C)C)cc3)c3ccccc3)c(O)[nH]c2c1`: the growth with SR leukemia was -13.6% (active); in the experiment on RPMI-8226 leukemia, 30%; with OVCAR-8 ovarian it was 48.3%; with OVCAR-5 ovarian, 5.7% (active); in the experiment on OVCAR-4 ovarian, 51.9%; in the experiment on SK-OV-3 ovarian, 10.8%. Further, the growth was 5.41% (active) with IGROV1 ovarian; 51% in the experiment on OVCAR-3 ovarian; 54.3% in the experiment with NCI/ADR-RES ovarian; 62.3% in the experiment with T-47D breast; 52.8% with BT-549 breast; 14.7% with MDA-MB-435 melanoma. The growth in the experiment on SW-620 colon was 0.412% (active); in the experiment on MCF7 breast it was 33.1%; in the experiment on HCC-2998 colon, -17.3% (active); with KM12 colon, 6.13% (active).
On to `O=C1C=CC2(NN=C(c3ccccc3)N2c2cccc(Cl)c2)c2cccc(O)c21` (configuration not stated), for which the growth in the experiment with SR leukemia is 49.9%; with RPMI-8226 leukemia it was 57.4%; with OVCAR-8 ovarian it was 63.1%; in the experiment on OVCAR-5 ovarian it was 52.8%; in the experiment on OVCAR-4 ovarian it was 59.3%; in the experiment with SK-OV-3 ovarian, 92.5%. In addition, the growth in the experiment on IGROV1 ovarian is 70.4%; in the experiment with OVCAR-3 ovarian, 36.6%; in the experiment with NCI/ADR-RES ovarian, 56%; in the experiment with T-47D breast, 101%; in the experiment with BT-549 breast, 61.7%; in the experiment with MDA-MB-435 melanoma, -91.9% (active). The growth is 62.5% with MCF7 breast, 54.8% in the experiment with HCT-116 colon, 90.8% in the experiment with HCC-2998 colon and 64.9% in the experiment with KM12 colon.
Consider `Cc1c(Cn2c(C)nc3c(C(=O)O)cc(N4CCOCC4)cc32)cccc1C(F)(F)F`, for which the growth was 75.7% in the experiment on SR leukemia; 104% in the experiment with RPMI-8226 leukemia; 92.1% in the experiment with OVCAR-8 ovarian; 101% in the experiment on OVCAR-5 ovarian; 96.2% with OVCAR-4 ovarian; 96% in the experiment on SK-OV-3 ovarian. The growth with IGROV1 ovarian is 114%; in the experiment with OVCAR-3 ovarian, 87.2%; in the experiment with NCI/ADR-RES ovarian it was 62.1%; in the experiment with T-47D breast it was 69.2%; in the experiment on BT-549 breast, 70.9%; with MDA-MB-435 melanoma, 106%. Further, the growth is 92.6% in the experiment with MCF7 breast, 92.1% in the experiment on HCT-116 colon, 103% with HCC-2998 colon and 103% with KM12 colon.
